Inconclusive results are not listed. Active and inactive are the calls of the source. Unless noted, calls come from the whole dose curve; as a rule, active = well fitted curve in the direction sought with a large enough effect; inconclusive = small, poorly fitted or top-dose-only effect, or another doubt; inactive = no such curve, though single readings can be large; an effect the other way counts as inactive or inconclusive.
What was measured:
[1] = Cell Viability - BJ (AID 421; calls by dose curve;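 note: potency is the fitted concentration of half-maximal effect; cells exposed to compound for 40 hours at 37 °C before readout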); settings: BJ fibroblast viability, qHTS
Method in brief: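 Cytotoxicity in human BJ foreskin fibroblasts is scored as loss of cellular ATP after a 40-hour exposure, measured by luciferase luminescence. Controls are DMSO and 100 uM tamoxifen.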

[2] = Cell Viability - Hek293 (AID 427;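 active = compounds whose dose-response curve shows a full or clear partial loss of cell viability, called from curve shape rather than a numeric limit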;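 note: potency is the fitted concentration of half-maximal effect; cells exposed to compound for 40 hours at 37 °C before reading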); settings: qHTS
Method in brief: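 qHTS, human embryonic kidney (adenovirus-transformed) cells; 40 hr cpd, 37 °C; CellTiter-Glo ATP luminescence. Norm: DMSO = 0, 100 uM tamoxifen = 100% inhibition. Hill-fit AC50.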

[3] = Cell Viability - HepG2 (AID 433; calls by dose curve;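 note: potency is the fitted concentration of half-maximal effect; potency for ATP loss meaning cytotoxicity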); settings: qHTS
Method in brief: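 HepG2 cells, 1500 per well, treated 40 hr at 37 °C in complete medium; viability from intracellular ATP by CellTiter-Glo luminescence. Normalized to DMSO and 100 uM tamoxifen; AC50 from Hill fit of qHTS concentration-response.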

[4] = Cell Viability - MRC5 (AID 434; calls by dose curve;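 note: potency is the fitted concentration of half-maximal effect; potency reflects cytotoxicity seen as loss of intracellular ATP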); settings: MRC5 lung fibroblast viability, qHTS
Method in brief: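 AC50 values come from Hill-equation fits of intracellular ATP loss, measured by CellTiter-Glo luminescence. Normal lung fibroblasts (MRC5) had 40 hr compound treatment at 37 C, normalized between DMSO and 100 uM tamoxifen.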

[5] = biological target: Mitogen-activated protein kinase 10 (Mus musculus) (UniProt Q61831); test: JNK3 AlphaScreen Assay (AID 530; active = well fitted curve in either direction with a large enough effect, not every such curve was filed as active;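 note: kinase came from lysate of stimulated human HepG2 cells; signal reports phosphorylation of biotinylated GST-cJun 1-79 at Ser73 with 10 µM ATP; % is set by controls: 0 for no effect and ±100 for the full control effect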); settings: JNK3 lysate, c-Jun phosphorylation; series mostly up to 57.1 µM
Method in brief: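 Kinase buffer: 20 mM Tris-HCl pH 7.6, 10 mM MgCl2, 1 mM DTT, 0.1 mM Na3VO4, 0.01% Tween-20; ATP 10 uM. Substrate biotin-GST-cJun(1-79), enzyme from activated HepG2 lysates. Detection by Ser73 phospho-antibody AlphaScreen.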

[6] = Cell Viability - N2a (AID 540); settings: N2a mouse neuroblastoma cell viability; activity change, negative = cytotoxicity: at 92.2 µM (top of the series);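 note: plate controls were DMSO alone for no effect and tamoxifen control for full effect; nearly all actives have a fitted effect of over 45% in size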
Method in brief: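 In this qHTS cytotoxicity screen, ATP-dependent luciferase luminescence reports viable N2a cells after a 40 hr compound exposure in complete culture medium. Potencies are AC50 values from standard Hill equation fits.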

[7] = Cell Viability - HUV-EC-C (AID 542); settings: HUV-EC-C endothelial cell viability, qHTS; series mostly up to 92.2 µM; note: % is set by controls: 0 for no effect and ±100 for the full control effect; nearly all actives have a fitted effect of over 35% in size
Method in brief: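 Concentration-dependent ATP loss in HUV-EC-C cells is the measure. Exposure lasts 40 hr at 37 °C; luminescence follows CellTiter-Glo addition, and Hill fits give AC50.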

[8] = Cell Viability - H-4-II-E (AID 543); settings: H-4-II-E rat hepatoma viability; series mostly up to 92.2 µM; note: % is set by controls: 0 for no effect and ±100 for the full control effect; nearly all actives have a fitted effect of over 35% in size
Method in brief: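 AC50 from Hill-modelled qHTS concentration-response curves. H-4-II-E rat hepatoma cells in complete medium, 40 hr exposure at 37 °C, viability by CellTiter-Glo ATP luminescence.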

[9] = Cell Viability - SH-SY5Y (AID 544); settings: SH-SY5Y neuroblastoma cell viability; viability change, negative = cytotoxic: at 92.2 µM (top of the series); note: nearly all actives have a fitted effect of over 55% in size
Method in brief: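 Quantitative HTS in SH-SY5Y neuroblastoma cells, 40 hr treatment at 37 °C, ATP content by luciferase luminescence; AC50 from Hill fits.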

[10] = Cell Viability - Renal Proximal Tubule (AID 545); settings: renal proximal tubule cells viability, primary cells of rat origin; series mostly up to 91.7 µM; note: nearly all actives have a fitted effect of over 40% in size
Method in brief: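 Rat renal proximal tubule primary cells, 1000/well, exposed to compounds for 40 hr at 37 °C in complete medium; cellular ATP read by CellTiter-Glo luminescence. AC50 from concentration-response fitted with standard Hill equation.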

[11] = Cell Viability - Mesenchymal (AID 546); settings: mesenchymal cells viability, qHTS; series mostly up to 91.7 µM;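 note: cells exposed to compound for 40 hours before reading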
Method in brief: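 CellTiter-Glo luminescence (intracellular ATP, 20 min room temperature) after 40 hr compound exposure at 37 °C of 1000 glomerulus-derived human kidney mesenchymal cells/well; AC50 values obtained by fitting qHTS concentration-response data to the Hill equation.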

[12] = Cellular Toxicity (caspase-3) HepG2 (AID 654); settings: HepG2 caspase-3 activation, luminescence; series mostly up to 92.2 µM;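 note: cells exposed to compound for 16 hours before reading; 0% = DMSO alone and 100% = caspase signal from 100 µM tamoxifen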
Method in brief: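 Concentration-response AC50 values reflect caspase-3/7 induction in HepG2 cells after 16 hours of compound exposure, quantified by luminescence from liberated aminoluciferin and referenced to 100 uM tamoxifen as full stimulation.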

[13] = Cellular Toxicity (caspase-3) Jurkat (AID 655); settings: Jurkat caspase-3 activation, luminescence; caspase-3 activation: at 92.2 µM (top of the series), DMSO = 0%, tamoxifen = 100%;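 note: cells exposed to compound for 16 h at 37 °C before reading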
Method in brief: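 Jurkat cells (5000/well) in complete medium exposed 16 h at 37 C; caspase-3/7 activity read by Caspase-Glo luminescence after 20 min at room temperature. Normalized to DMSO and 100 uM tamoxifen; AC50 from Hill fits.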

[14] = Cellular Toxicity (caspase-3) HUV-EC-C (AID 656); settings: HUV-EC-C cells, caspase-3 activation (apoptosis), vehicle = 0, 100 µM tamoxifen = 100%; series mostly up to 92.2 µM
Method in brief: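 HUV-EC-C cells (1000/well) in complete medium, compound-treated 16 h at 37 °C; caspase-3/7 activity read by Caspase-Glo 3/7 luminescence. Normalized to DMSO (basal) and 100 uM tamoxifen (100%); AC50 from Hill-equation concentration-response fits.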

[15] = Cellular Toxicity (caspase-3) SHSY5Y (AID 657); settings: SH-SY5Y caspase-3 activation, DMSO zero, 10 µM staurosporine = 100%; series mostly up to 91.7 µM
Method in brief: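 SH-SY5Y human neuroblastoma cells, 1500/well, exposed to compound for 16 hours at 37 °C in complete medium. Caspase-3/7 activity read by Caspase-Glo luminescence after 1 hr at room temperature, normalized to DMSO and 10 uM staurosporine; AC50 from Hill fit.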

[16] = Cellular Toxicity (caspase-3) BJ (AID 658); settings: BJ fibroblasts, luminescence, normalized: DMSO 0%, staurosporine 100%; series mostly up to 91.7 µM
Method in brief: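 Caspase-Glo 3/7 luminescence, read 1 hr after reagent at room temperature, in normal BJ fibroblasts exposed 16 hours at 37 °C. AC50 values from Hill-equation concentration-response, scaled between DMSO basal and 10 uM staurosporine as 100%.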

[17] = Cellular Toxicity (caspase-3) MRC-5 (AID 659); settings: MRC-5 cells, luminescence, normalized: DMSO 0%, 10 µM staurosporine 100%; series mostly up to 91.7 µM
Method in brief: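 Luminescent Caspase-Glo 3/7 read-out (1 h, room temperature) after a 16 h, 37 °C compound exposure of MRC-5 lung fibroblasts at 1500 cells/well. Concentration-response AC50 from Hill equation; 0% DMSO, 100% 10 uM staurosporine.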

[18] = Cell Viability - SK-N-SH (AID 435; calls by dose curve;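 note: potency is the fitted concentration of half-maximal effect; compound exposure lasted 40 h at 37 °C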); settings: SK-N-SH neuroblastoma cell viability qHTS
Method in brief: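 SK-N-SH neuroblastoma cells (1500/well) treated 40 h at 37 °C in complete medium; viability read as cellular ATP by CellTiter-Glo luminescence. Normalized to DMSO and 100 uM tamoxifen; AC50 from Hill fits of qHTS concentration-response.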

[19] = Cell Viability - NIH 3T3 (AID 541); settings: NIH 3T3 cell viability, qHTS; activity change, negative = cytotoxicity: at 92.2 µM (top of the series);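 note: plate controls were DMSO alone for no effect and tamoxifen positive control for full effect; nearly all actives have a fitted effect of over 25% in size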
Method in brief: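 In this cytotoxicity screen, acute toxicity is scored as an ATP drop measured by CellTiter-Glo in NIH 3T3 fibroblasts following a 40 hr, 37 °C incubation with compound.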

[20] = Cell Viability - Jurkat (AID 426;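 active = dose-dependent loss of cell ATP signal giving a full or clear fitted curve, ranked by lower potency value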; note: potency is the fitted concentration of half-maximal effect); settings: qHTS
Method in brief: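 Cytotoxicity was scored as loss of cellular ATP, measured by luciferase-based luminescence, in Jurkat clone E6-1 cells after 40 h compound treatment; tamoxifen and doxorubicin served as positive controls.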

c1ccc2c(c1)Oc1ccccc1S2
inactive: Potency [1] > 92 µM | Potency [2] > 92 µM | Potency [3] > 92 µM | Potency [4] > 92 µM | outcome [5] | activity change, negative = cytotoxicity [6] -9.06% | Potency [7] | Potency [8] | Potency [9] | Potency [10] | Potency [11] | Potency [12] | caspase-3 activation [13] -0.252% | outcome [14] | outcome [15] | outcome [16] | outcome [17]

C=CCCC
inactive: Potency [1] > 92 µM | Potency [2] > 92 µM | Potency [3] > 92 µM | Potency [4] > 92 µM | Potency [18] > 92 µM | activity change, negative = cytotoxicity [6] 1.78% | Potency [19] | Potency [7] | Potency [8] | Potency [9] | Potency [10] | Potency [11] | Potency [12] | caspase-3 activation [13] -0.379% | outcome [14] | outcome [15] | outcome [16] | outcome [17]

Nc1cccc(C(F)(F)F)c1
inactive: Potency [1] > 92 µM | Potency [2] > 92 µM | Potency [3] > 92 µM | Potency [4] > 92 µM | Potency [18] > 92 µM | outcome [5] | activity change, negative = cytotoxicity [6] 0.982% | Potency [19] | Potency [7] | Potency [8] | Potency [9] | Potency [10] | Potency [11] | Potency [12] | caspase-3 activation [13] -0.253% | outcome [14] | outcome [15] | outcome [16] | outcome [17]

O=C(O)c1ccc(C(=O)O)cc1
inactive: Potency [1] > 92 µM | Potency [2] > 92 µM | Potency [3] > 92 µM | Potency [4] > 92 µM | Potency [18] > 92 µM | outcome [5] | activity change, negative = cytotoxicity [6] 0.102% | Potency [19] | Potency [7] | Potency [8] | Potency [9] | Potency [10] | Potency [11] | Potency [12] | caspase-3 activation [13] 1.28% | outcome [14] | outcome [15] | outcome [16] | outcome [17]

CCCCCCC(=O)O
inactive: Potency [1] > 92 µM | Potency [20] > 92 µM | Potency [2] > 92 µM | Potency [3] > 92 µM | outcome [5] | activity change, negative = cytotoxicity [6] -3.74% | Potency [19] | Potency [7] | Potency [8] | Potency [9] | Potency [11] | Potency [12] | caspase-3 activation [13] 0.927% | outcome [15] | outcome [16] | outcome [17]

O=C(O)c1cc(Cl)cc(Cl)c1
inactive: Potency [1] > 92 µM | Potency [2] > 92 µM | Potency [3] > 92 µM | Potency [4] > 92 µM | Potency [18] > 92 µM | outcome [5] | activity change, negative = cytotoxicity [6] -1.73% | Potency [19] | Potency [7] | Potency [8] | Potency [9] | Potency [10] | Potency [11] | Potency [12] | caspase-3 activation [13] -1.52% | outcome [14] | outcome [15] | outcome [16] | outcome [17]

ON=C1CCCCC1
inactive: Potency [1] > 92 µM | Potency [2] > 92 µM | Potency [3] > 92 µM | Potency [18] > 92 µM | outcome [5] | activity change, negative = cytotoxicity [6] 0.317% | Potency [7] | Potency [8] | Potency [9] | Potency [10] | Potency [11] | Potency [12] | outcome [15] | outcome [16] | outcome [17]

Clc1ccc(Cl)c(Cl)c1Cl
inactive: Potency [1] > 92 µM | Potency [2] > 92 µM | Potency [3] > 92 µM | Potency [4] > 92 µM | Potency [18] > 92 µM | outcome [5] | activity change, negative = cytotoxicity [6] -2.29% | Potency [19] | Potency [7] | Potency [8] | Potency [9] | Potency [10] | Potency [11] | Potency [12] | caspase-3 activation [13] -1.65% | outcome [15] | outcome [16] | outcome [17]

C=C(C)C(=O)OCC(C)O (stereo not given)
inactive: Potency [1] > 92 µM | Potency [2] > 92 µM | Potency [3] > 92 µM | Potency [4] > 92 µM | outcome [5] | activity change, negative = cytotoxicity [6] 6.96% | Potency [7] | Potency [8] | Potency [9] | Potency [10] | Potency [11] | Potency [12] | caspase-3 activation [13] 1.29% | outcome [14] | outcome [15] | outcome [16]

CCCCCCO
inactive: Potency [1] > 92 µM | Potency [2] > 92 µM | Potency [3] > 92 µM | Potency [4] > 92 µM | Potency [18] > 92 µM | outcome [5] | activity change, negative = cytotoxicity [6] 4.85% | Potency [19] | Potency [7] | Potency [8] | Potency [9] | Potency [10] | Potency [11] | Potency [12] | caspase-3 activation [13] -0.00564% | outcome [14] | outcome [15] | outcome [16]

O=C(O)CCSSCCC(=O)O
inactive: Potency [1] > 92 µM | Potency [2] > 92 µM | Potency [3] > 92 µM | Potency [4] > 92 µM | outcome [5] | activity change, negative = cytotoxicity [6] 1.39% | Potency [19] | Potency [7] | Potency [8] | Potency [9] | Potency [10] | Potency [11] | Potency [12] | caspase-3 activation [13] 0.0924% | outcome [14] | outcome [15] | outcome [16] | outcome [17]

CCCCCCCCC/C=C/CC1CC(=O)OC1=O (stereo not given)
inactive: Potency [1] > 92 µM | Potency [2] > 92 µM | Potency [3] > 92 µM | Potency [4] > 92 µM | Potency [18] > 92 µM | activity change, negative = cytotoxicity [6] 11.9% | Potency [7] | Potency [8] | Potency [9] | Potency [10] | Potency [11] | Potency [12] | caspase-3 activation [13] 1.29% | outcome [14] | outcome [15] | outcome [16] | outcome [17]
